Experimental data as given in PubChem BioAssay (NCI).
The panel holds about 83,000 compounds, 20% with a hit somewhere; the sample as a whole holds those more often.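 Each cell line was grown in a 96-well plate and treated with one concentration of compound for 48 hours. Values below 10 were considered active.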 A number with no mark means an inactive call. Active and inactive are the calls of the source.

Assays:
Assay in all cases: NCI-60 one-dose screen, 48 h (100 = growth as untreated, 0 = no growth, -100 = all killed)
Conditions in all cases: 10 µM unless noted
NCI-H23 lung = test system: NCI-H23 lung
NCI-H226 lung = test system: NCI-H226 lung
NCI-H322M lung = test system: NCI-H322M lung
HOP-62 NSCLC = test system: HOP-62 NSCLC
NCI-H460 lung = test system: NCI-H460 lung
HOP-92 NSCLC = test system: HOP-92 NSCLC
NCI-H522 lung = test system: NCI-H522 lung
A549/ATCC NSCLC = test system: A549/ATCC NSCLC
786-0 renal = test system: 786-0 renal
COLO 205 colon = test system: COLO 205 colon
DU-145 prostate = test system: DU-145 prostate
K-562 leukemia = test system: K-562 leukemia
MALME-3M melanoma = test system: MALME-3M melanoma
MDA-MB-231 breast = test system: MDA-MB-231 breast
RXF 393 renal = test system: RXF 393 renal
SF-268 CNS = test system: SF-268 CNS
SF-295 CNS = test system: SF-295 CNS
SF-539 CNS = test system: SF-539 CNS
M14 melanoma = test system: M14 melanoma

Row | SMILES | growth (NCI-H23 lung) | growth (NCI-H226 lung) | growth (NCI-H322M lung) | growth (HOP-62 NSCLC) | growth (NCI-H460 lung) | growth (HOP-92 NSCLC) | growth (NCI-H522 lung) | growth (A549/ATCC NSCLC) | growth (786-0 renal) | growth (COLO 205 colon) | growth (DU-145 prostate) | growth (K-562 leukemia) | growth (MALME-3M melanoma) | growth (MDA-MB-231 breast) | growth (RXF 393 renal) | growth (SF-268 CNS) | growth (SF-295 CNS) | growth (SF-539 CNS) | growth (M14 melanoma)
1 | Cc1nc2scc(-c3ccccc3)n2c(=O)c1CCO | 99.6% | 99.9% | 103% | 92.5% | 100% | 84.6% | 99.1% | 93.6% | 106% | 108% | 108% | 98.4% | 102% | 97.3% | 106% | 97.5% | 102% | 100% | 101%
2 | Nc1nc(N)c2nc(CNc3ccc(C(=O)CC(CCC(=O)O)C(=O)O)cc3)cnc2n1 (stereo not drawn) | 31.4% | 38.2% | 47.5% | 39.8% | 19.8% | -3.77% (active) | -9.57% (active) | 2.47% (active) | 20.9% | 66% | 28.9% | 58.3% | 111% | 101% | 19.3% | 29.7% | 37.8% | 20.5% | 27.1%
3 | COc1ccc(/C=C(\C#N)c2ccc([N+](=O)[O-])cc2)c2ccccc12 | 65.3% | 16.1% | 51.6% | 27.1% | 64.6% | 50.1% | 34% | 48.7% | 34.5% | 81.4% | 60.9% | 44.7% | 14.6% | 45% | 58.3% | 39.8% | 70.7% | 49.4% | 65.7%
4 | COc1ncc(-c2ccc3ncnc(Nc4cccc(Cl)c4)c3c2)cc1N(S(C)(=O)=O)S(C)(=O)=O | 71.5% | 64.5% | 17.4% | 79.1% | 62.3% | 7.62% (active) | 52.2% | 47.9% | 79.5% | 77.1% | 54.8% | 94.2% | 44.8% | 67.3% | 68.8% | 73.2% | 76% | 76.2% | 73.7%
5 | O=C(OCCCCOC(=O)n1cnc2ccccc21)n1cnc2ccccc21 | 99.7% | 97.4% | 105% | 98.3% | 103% | 88.8% | 91.3% | 92.5% | 105% | 103% | 105% | 101% | 101% | 94.7% | 107% | 98.8% | 98.3% | 102% | 102%
6 | O=C(c1ccccc1)C(Cl)C(Cl)c1ccccc1 (stereo not drawn) | 86.7% | 7.49% (active) | 106% | 110% | 93.7% | 75.7% | -83.5% (active) | 92.7% | -17.8% (active) | -40.2% (active) | 45.7% | -1.74% (active) | 4.33% (active) | 25.8% | 17.2% | 82.5% | 104% | 31% | 46.8%
7 | Nc1cc2c(cc1N)-c1cc(N)c(N)cc1C2 | 95% | 98% | 102% | 95.5% | 105% | 86.7% | 88.3% | 97.9% | 100% | 116% | 118% | 107% | 102% | 83.8% | 107% | 91.4% | 113% | 103% | 101%
